Laboratory results published in PubChem BioAssay AID624133 (Broad Institute, 2012).
In all, about 1,600 compounds went through this assay and about 1,300 (81%) were called active. The rule behind the calls is not given here. The set was probably picked from earlier hits. A selection follows. Measured potencies and affinities stand elsewhere.

assay: non-specific 3'UTR reporter inhibition in Clone20-Shn3RL – cell-based, Renilla luciferase, cherry-picked, counter-screen for Shn3 inhibitor project, dose response (AID 624133); conditions: Clone20-Shn3RL cells, Renilla luciferase luminescence, 24 h; at 35 µM (top of the series) unless noted;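 note: 0% = neutral control wells and -100% = positive control wells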

| Compound | activity change, negative = inhibition |
| --- | --- |
| CCOC(=O)C1CCN(c2cc3c(cc2NC(=O)c2ccccc2Br)n(C)c(=O)n3C)CC1 | -4.54% |
| COc1ccc(NC(=O)CCOc2cc(C)ccc2C)cc1S(=O)(=O)N1CCCCC1 | 267% |
| COc1cc(OC)cc(C(=O)OCC(=O)Nc2ccc(F)cc2F)c1 | 11.1% |
| CCOc1ccc(Br)cc1C1=CC(=O)C[C@H](c2ccc(OC)cc2)C1 | 133% |
| COc1ccc(-c2cc3nc(C)n(N)c(=O)c3s2)cc1 | 13% |
| CCSc1nnc(NC(=O)c2nc(S(=O)(=O)Cc3ccc(F)cc3)ncc2Cl)s1 | -75% |
| c1ccc(-c2cc(CSc3nc4ccccc4[nH]3)on2)cc1 | -121% |
| COc1ccccc1-n1c(SCC(=O)Nc2cc(C)on2)nc2c(c1=O)SCC2 | 58.3% |
| CSCCC(NC(=O)c1ccccc1)C(=O)OCC(=O)N(C)CCC#N (stereo not given) | 16.7% |
| CN(CC(=O)Nc1ccccc1Cl)C(=O)c1cccc(S(=O)(=O)N2CCN(c3ccccc3)CC2)c1 | -11.9% |
| Cc1cc(C(=O)COc2cccnc2[N+](=O)[O-])c(C)n1-c1ccccc1 | -74.4% |
| CNS(=O)(=O)c1cccc(C(=O)OCc2cc(C(C)=O)ccc2OC)c1 | 329% |
| Cc1ccccc1N/C(=N/S(=O)(=O)c1ccccc1)c1ccc(F)cc1 | 55.6% |
| COc1ccc(OC)c(NC(=O)c2cc(-c3cc(F)ccc3OCC3CCCO3)n[nH]2)c1 (stereo not given) | 26.4% |
| CCC12CN(S(=O)(=O)c3ccc(C)cc3)CC(CC)(CN(S(=O)(=O)c3ccc(C)cc3)C1)C2=O | 154% |
| COc1ccc(C(O)c2nc(-c3cccc(F)c3)cs2)cc1 (stereo not given) | 45.8% |
| O=C(c1n[nH]c(=O)c2ccccc12)N1CCN(C2c3ccccc3-c3ccccc32)CC1 | -59.1% |
| CCOc1ccc(NS(=O)(=O)c2cc(C(=O)NCCN3CCOCC3)ccc2C)cc1 | 360% |
| Cc1ccc(NC(=O)NCCCN2CCOCC2)cc1 | -95.8% |
| O=C(Cc1ccccc1)NCCS(=O)c1ccc(Cl)cc1 (stereo not given) | 58.3% |
| CC(C)(CNC(=O)c1ccc(Cl)c(S(=O)(=O)N2CCc3ccccc3C2)c1)N1CCOCC1 | -44.4% |
| CCN(CC)S(=O)(=O)c1ccc(N2CCOCC2)c(NC(=O)c2nn(C(C)C)c(=O)c3ccccc23)c1 | -4.17% |

| Compound | activity change, negative = inhibition |
| --- | --- |
| Cc1ccc(OC(=O)CCC(=O)Oc2ccc(C)cc2C)c(C)c1 | 70.8% |
| CC(C)C[C@@H](CO)N(Cc1ccccc1)S(=O)(=O)N(Cc1ccccc1)[C@H](CO)CC(C)C | -80% |
| O=C(Nc1ccccc1)Nc1cc(OCC(F)(F)F)cc(OCC(F)(F)F)c1 | 0% |
| O=C(NCCCn1ccnc1)C(=O)NCC1OCCCN1S(=O)(=O)c1ccccc1 (stereo not given) | 8.33% |
| Cc1ccc(S(=O)(=O)NCc2ccncc2)cc1C | 25% |
| Cc1cc(S(=O)(=O)NCc2ccncc2)c(C)cc1Br | 275% |
| CC(=O)N1CCOc2cc(S(=O)(=O)NCc3ccc(F)cc3)c(C)cc21 | 179% |
| COCc1nn2c(N)c(C#N)cnc2c1-c1ccccc1 | 16.7% |
| CC(=O)OCC(=O)[C@@]1(O)CC[C@H]2[C@@H]3CCC4=CC(=O)CC[C@]4(C)[C@H]3C(=O)C[C@@]21C | 12.2% |
| CC(NNC(=S)N1CCN(c2ccccn2)CC1)c1nccc2ccccc12 (stereo not given) | 300% |
| Cc1c(C)c2ccc(OCC(=O)Nc3ccccn3)c(C)c2oc1=O | 107% |
| Cc1ccc(S(=O)(=O)NCCc2cc3ccc(C)cc3[nH]c2=O)cc1 | 33.6% |
| Cc1cc(C(=O)COC(=O)c2ccccc2O)c(C)n1Cc1cccs1 | -4.54% |
| COc1ccc(OC)c(NC(=O)CN(Cc2ccc(F)cc2)C2CCCCC2)c1 | -40% |
| CN=C1c2cc3cc(OC)ccc3n2CCN1Cc1ccccc1 | 64.3% |
| CC(C)(C)c1nc(NCCN2CCOCC2)c2nnn(Cc3ccccc3Cl)c2n1 | -45.5% |
| CCC(C)[C@H]1CNC(=S)N1CCc1cc(C(F)(F)F)cc(C(F)(F)F)c1 (stereo not given in full) | 177% |
| CCN(CC)C(=O)C1CCCN(c2ccc([N+](=O)[O-])cc2[N+](=O)[O-])C1 (stereo not given) | 58.3% |
| C[C@]12CC[C@H](O)CC1=CCC1C2CC[C@@]2(C)C1CCC21OCCO1 (stereo not given in full) | 16.7% |
| Cc1cc(-n2c(C)cc(C(=O)CSc3nncn3C)c2C)no1 | -18.2% |
| CCOc1ccc2nc(SC3CC(=O)N(c4ccc(C)cc4)C3=O)sc2c1 (stereo not given) | 30% |
| Cc1ccc(CNC(=O)c2ccc3c(=O)c(O)c(-c4ccc(C)cc4)[nH]c3c2)cc1 | -14.3% |

| Compound | activity change, negative = inhibition |
| --- | --- |
| CCc1c(O)nc(SCC(=O)Nc2ccccc2)n(-c2ccccc2)c1=O | 80% |
| CN(C(=O)CSc1nc(-c2cccs2)nc2ccccc12)C1CCS(=O)(=O)C1 (stereo not given) | -119% |
| CCN(CC)Cc1c(O)ccc2c1O/C(=C\C=C\c1ccccc1)C2=O | 60% |
| O=C(NCCc1ccccc1)c1ccc2c(c1)OCCO2 | -2.38% |
| COc1ccc2c(c1OC)C(=O)N1c3ccccc3C(=O)N(c3ccccc3F)C21 (stereo not given) | 87.5% |
| CSc1nnc(-c2ccco2)n1-c1ccccc1 | 31.8% |
| CC(C)N1CCN(c2ccc(OCC3COC(Cn4cncn4)(c4ccc(Cl)cc4Cl)O3)cc2)CC1 (stereo not given) | 0% |
| COc1c(CC=C(C)C)cc(C2CC(=O)c3c(O)cc(O)cc3O2)cc1CC=C(C)C (stereo not given) | 50% |
| Nc1nc(N)c2cc(S(=O)(=O)c3ccc4ccccc4c3)ccc2n1 | 16.7% |
| C[C@@H]1CN([C@H](C)CO)C(=O)CCCn2nncc2CO[C@H]1CN(C)S(=O)(=O)c1ccc2c(c1)OCCCO2 | -47.9% |
| O=C(NCCNC(=O)Oc1cccc2ccccc12)Oc1cccc2ccccc12 | 41.7% |
| COc1cc(OC)c(OC)cc1CCC(C)NCCC(c1ccccc1)c1ccccc1 (stereo not given) | -33.3% |
| Cc1ccc(C)c(N2CCN(S(=O)(=O)c3ccc4[nH]c(=O)ccc4c3)CC2)c1 | 4.54% |
| CC1(Cc2ccc(OC(F)(F)F)cc2)C(=O)Nc2c(Cl)ccc(Cl)c21 (stereo not given) | 30% |
| Cc1csc(=O)n1CC(=O)OCC(=O)c1c(N)n(C)c(=O)n(C)c1=O | 10% |
| COc1ccc(CC(=O)Nc2ccncc2Cl)cc1 | -54.2% |
| O=[N+]([O-])c1cccc(S(=O)(=O)NCc2ccncc2)c1 | 14.3% |
| NS(=O)(=O)c1ccc(CNC(=S)NC(=O)c2ccco2)cc1 | 40.3% |
| c1ccc(-c2noc(-c3ccc4ccccc4c3)n2)nc1 | -2.38% |
| Cc1ccc(-c2nc(-c3ccccn3)no2)cc1 | -90.9% |
| CCOC(=O)c1c(NC(=O)c2nn(CC)cc2Br)sc(C)c1C | 16.7% |
